Molecules are shown by their SMILES. Records with an inconclusive call do not appear. Calls of active or inactive are those of the source. Calls follow the shape of the dose curve; as a rule, active = well fitted curve in the direction sought with a large enough effect; inconclusive = small, poorly fitted or top-dose-only effect, or another doubt; inactive = no such curve, though single readings can be large; an effect the other way counts as inactive or inconclusive.

The first assay in a line: Identifying Small Molecule Inhibitors of Pancreatic Cancer Stem Cells (SN12C, Spheroid) (AID 1259360). Also: potency is read from the fitted curve at half-maximal effect.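 As to viability (% of control): 100% = DMSO-treated cells and 0% = wells without cells.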 As to conditions: Potency: SN12C spheroid viability; series mostly up to 46.1 µM; viability (% of control): at the top concentration. The gist of the method:
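Cytotoxicity read by CellTiter-Glo luminescence after 48 h compound exposure at 37C; percent activity scaled between DMSO-treated cells and cell-free wells. Spheroid formats used cells pre-formed 14 days in stem cell media on hydrogel.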
With `COc1ccc(-c2oc3cc(OC)ccc3c2C(=O)c2ccc(C#N)cc2)cc1`, the “viability (% of control)” value is 88.3% (inactive).

With `COc1cccc2cc(-c3nc(C4CCC(C(=O)O)CC4)n4ncnc(N)c34)[nH]c12` (stereo not given), the Potency is 0.372 µM (active).

In the case of `CS(=O)(=O)c1ccc(C(=O)Nc2ccc(Cl)c(-c3ccccn3)c2)c(Cl)c1`, the “viability (% of control)” value is 110% (inactive).

As to `Cc1cc(Nc2nc(N[C@@H](C)c3ncc(F)cn3)ncc2Cl)n[nH]1`, the “viability (% of control)” value is 86.1% (inactive).

Consider `CC1(C)SCCN(S(=O)(=O)c2ccc(OCC#CCO)cc2)[C@@H]1C(=O)NO`, for which the “viability (% of control)” value is 111% (inactive).

As for `COc1cc2nccc(Oc3ccc(NC(=O)NC4CC4)c(Cl)c3)c2cc1C(N)=O`, the “viability (% of control)” value was 87.5% (inactive).

Take `CC(=O)NC(C)c1ccc(Oc2ccc(OC(C)C)cc2)cc1` (stereo not given): the “viability (% of control)” value was 92.6% (inactive).

Regarding `Nc1nccc(-c2ccc3noc(-c4ccc(Cl)cc4)c3c2)n1`, the “viability (% of control)” value was 102% (inactive).

As to `Cc1cc(SCc2sc(-c3ccc(C(F)(F)F)cc3)nc2C)ccc1OCC(=O)O`, the “viability (% of control)” value was 110% (inactive).

Turning to `COc1cc(F)c(F)c(Nc2ccc(I)cc2F)c1NS(=O)(=O)C1(C[C@H](O)CO)CC1`, the “viability (% of control)” value was 91.4% (inactive).

For `CC1(C)CNc2cc(NC(=O)c3cccnc3NCc3ccncc3)ccc21`, the “viability (% of control)” value is 104% (inactive).

Consider `CC(C)OC(=O)C1=CN(C(=O)c2ccc(F)c(F)c2)CC(C)(C)c2c1[nH]c1ccccc21`, for which the “viability (% of control)” value is 89.5% (inactive).

Turning to `Cc1c(C)c2c(c(C)c1O)CCC(C)(COc1ccc(CC3SC(=O)NC3=O)cc1)O2` (stereo not given), the “viability (% of control)” value was 97.2% (inactive).

As for `COc1ccc2c3n(c(=NC(=O)c4cccnc4)nc2c1OC)CCN3`, the Potency is 5.9 µM (active).

Regarding `NC(=O)c1ccc(I)c([N+](=O)[O-])c1`, the “viability (% of control)” value was 109% (inactive).

Regarding `CCOc1cc(C=C2C(=O)N(c3ccccc3)N=C2C)cc(Cl)c1OCC(=O)OC`, the “viability (% of control)” value was 94.4% (inactive).

Regarding `CS(=O)(=O)c1cccc(CNc2nc(Nc3ccc4c(c3)CCC(=O)N4)ncc2C(F)(F)F)c1`, the “viability (% of control)” value was 98.3% (inactive).

As to `COc1ccc2nc(S(=O)Cc3ncc(C)c(OC)c3C)[nH]c2c1` (stereo not given), the “viability (% of control)” value was 78.9% (inactive).

On to `COc1nc(-c2ccc3c(c2)OCO3)n(-c2ccc(NC(=O)CSc3ccccc3)cc2)n1`, for which the “viability (% of control)” value is 89.4% (inactive).

On to `Cc1[nH]c(=O)c(C#N)cc1-c1ccc2nccn2c1`, for which the “viability (% of control)” value was 107% (inactive).

`CCN(CC)CCCC(C)Nc1nc(C)cc(Nc2ccc3nc(C)cc(N)c3c2)n1` (stereo not given): the “viability (% of control)” value was 73.5% (inactive).

`O=C(C=Cc1ccc(/C=C/C(=O)Nc2ccc(C3=NCCN3)cc2)cc1)Nc1ccc(C2=NCCN2)cc1`: the “viability (% of control)” value was 95.3% (inactive).

For `CCCc1nn(C)c2c(=O)[nH]c(-c3cc(S(=O)(=O)N4CCN(C)CC4)ccc3OCC)nc12`, the “viability (% of control)” value is 112% (inactive).

With `Cc1n[nH]c(C)c1Cc1sc2c(c1C(=O)N1C[C@H](O)CO1)c(=O)n(C)c(=O)n2CC(C)C`, the “viability (% of control)” value was 115% (inactive).

Take `CC(C)(Sc1ccc(CCN(CCCCC2CCCCC2)C(=O)NC2CCCCC2)cc1)C(=O)O`: the “viability (% of control)” value was 93.6% (inactive).

In the case of `Cc1c(CCOc2ccc(C(=O)O)cc2)c2cc(Cl)ccc2n1C(c1ccccc1)c1ccccc1`, the “viability (% of control)” value was 99.8% (inactive).

As for `OC(CN1CCC(Cc2ccc(F)cc2)CC1)c1ccc(Cl)cc1` (stereo not given), the “viability (% of control)” value is 80.1% (inactive).

`Cc1cc(C=c2sc3nc4ccccc4n3c2=O)c(C)n1-c1ccccc1`: the “viability (% of control)” value is 89.7% (inactive).

On to `CC(C)C[C@H](NC(=O)[C@@H](O)[C@H](N)Cc1ccccc1)C(=O)O`, for which the “viability (% of control)” value was 99.8% (inactive).

As for `CC(c1cc2ccccc2s1)N(O)C(N)=O` (stereo not given), the “viability (% of control)” value is 116% [at 92.2 µM] (inactive).

Turning to `NC(=O)C1CCCc2c1[nH]c1ccc(Cl)cc21` (stereo not given), the “viability (% of control)” value was 99% (inactive).

In the case of `O=C1CCCC2=C1C(c1[nH]ncc1Cl)N=C(Nc1nc3ccccc3o1)N2` (stereo not given), the “viability (% of control)” value is 106% (inactive).

As to `CS(=O)(=O)Oc1ccc2c(NC(N)=O)c(C(=O)c3ccc(Cl)cc3Cl)oc2c1`, the “viability (% of control)” value was 104% (inactive).

For `Cc1cnc(Nc2ccc(OCCN3CCCC3)cc2)nc1Nc1cccc(S(=O)(=O)NC(C)(C)C)c1`, the “viability (% of control)” value was 102% (inactive).

Turning to `O=C(O)c1ccc(-c2c[nH]c3ccc(-c4ccccc4)cc23)cc1C1CCCC1`, the “viability (% of control)” value is 75.6% (inactive).

With `N#Cc1ccc(C(c2ccc(C#N)cc2)n2cncn2)cc1`, the “viability (% of control)” value was 108% (inactive).

With `C[C@]12CC[C@H](O)CC1=CC[C@@H]1[C@H]2CC[C@]2(C)C(c3cccnc3)=CC[C@H]12`, the “viability (% of control)” value is 102% (inactive).

The next assay is described as follows: Identifying Small Molecule Inhibitors of Pancreatic Cancer Stem Cells (A278, Adherent) (AID 1259361). Also: nearly all actives have a fitted effect of over 35% in size.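 As to viability (% of control): 100% = DMSO-treated cells and 0% = cell-free media-only wells.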 The note with it: series mostly up to 46.1 µM; viability (% of control): at the top concentration. The gist of the method: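 Monolayer and spheroid cultures are compared. Spheroids form over 14 days in stem cell medium on hydrogel-coated low-attachment plates, then are exposed to compound for 48 h before CellTiter-Glo luminescence.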
Consider `Cc1cc(Nc2nc(N[C@@H](C)c3ncc(F)cn3)ncc2Cl)n[nH]1`, for which the “viability (% of control)” value is 86.8 (inactive).

As for `CC1(C)SCCN(S(=O)(=O)c2ccc(OCC#CCO)cc2)[C@@H]1C(=O)NO`, the “viability (% of control)” value is 80.6 (inactive).

For `COc1cc(F)c(F)c(Nc2ccc(I)cc2F)c1NS(=O)(=O)C1(C[C@H](O)CO)CC1`, the IC50 (viability decrease) was 20.9 µM (active).

With `CC(C)OC(=O)C1=CN(C(=O)c2ccc(F)c(F)c2)CC(C)(C)c2c1[nH]c1ccccc21`, the “viability (% of control)” value was 86 (inactive).

For the compound `NC(=O)c1ccc(I)c([N+](=O)[O-])c1`, the “viability (% of control)” value was 103 (inactive).

Take `CS(=O)(=O)c1cccc(CNc2nc(Nc3ccc4c(c3)CCC(=O)N4)ncc2C(F)(F)F)c1`: the IC50 (viability decrease) was 3.72 µM (active).

`Cc1[nH]c(=O)c(C#N)cc1-c1ccc2nccn2c1`: the “viability (% of control)” value was 102 (inactive).

Consider `CCN(CC)CCCC(C)Nc1nc(C)cc(Nc2ccc3nc(C)cc(N)c3c2)n1` (stereo not given), for which the “viability (% of control)” value is 80 (inactive).

For the compound `O=C(C=Cc1ccc(/C=C/C(=O)Nc2ccc(C3=NCCN3)cc2)cc1)Nc1ccc(C2=NCCN2)cc1`, the “viability (% of control)” value is 101 (inactive).

On to `CCCc1nn(C)c2c(=O)[nH]c(-c3cc(S(=O)(=O)N4CCN(C)CC4)ccc3OCC)nc12`, for which the “viability (% of control)” value is 100 (inactive).

On to `CC(C)(Sc1ccc(CCN(CCCCC2CCCCC2)C(=O)NC2CCCCC2)cc1)C(=O)O`, for which the “viability (% of control)” value was 97.3 (inactive).

`Cc1c(CCOc2ccc(C(=O)O)cc2)c2cc(Cl)ccc2n1C(c1ccccc1)c1ccccc1`: the “viability (% of control)” value is 91.8 (inactive).

Consider `OC(CN1CCC(Cc2ccc(F)cc2)CC1)c1ccc(Cl)cc1` (stereo not given), for which the “viability (% of control)” value is 98.5 (inactive).

For the compound `Cc1cc(C=c2sc3nc4ccccc4n3c2=O)c(C)n1-c1ccccc1`, the “viability (% of control)” value is 96.6 (inactive).

Turning to `CC(C)C[C@H](NC(=O)[C@@H](O)[C@H](N)Cc1ccccc1)C(=O)O`, the “viability (% of control)” value was 98.2 (inactive).

Regarding `Cc1cnc(Nc2ccc(OCCN3CCCC3)cc2)nc1Nc1cccc(S(=O)(=O)NC(C)(C)C)c1`, the “viability (% of control)” value is 99.5 (inactive).

In the case of `N#Cc1ccc(C(c2ccc(C#N)cc2)n2cncn2)cc1`, the “viability (% of control)” value was 104 (inactive).

For `C[C@]12CC[C@H](O)CC1=CC[C@@H]1[C@H]2CC[C@]2(C)C(c3cccnc3)=CC[C@H]12`, the “viability (% of control)” value was 93.2 (inactive).

The values above are taken from PubChem BioAssay (NCATS).
